# In the library only some 1.4% were active in any assay of this set; here they are far more common.
# AmpC inh detg = qHTS Inhibitors of AmpC Beta-Lactamase (assay with detergent); P00811; AmpC hydrolysis of nitrocefin, absorbance 480 nm, 0.01% Triton; Potency, µM (series often up to 114 µM), for the others: at the highest dose activity change, negative = inhibition, usual class: inhibitors; actives 0.041% (n = 370,000); AID 485294, 2010;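 note: 0% = no-compound wells and -100% = no-enzyme wells; nearly all actives have a fitted effect of over 25% in size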
# Target sequence (P00811 whole entry, looked up): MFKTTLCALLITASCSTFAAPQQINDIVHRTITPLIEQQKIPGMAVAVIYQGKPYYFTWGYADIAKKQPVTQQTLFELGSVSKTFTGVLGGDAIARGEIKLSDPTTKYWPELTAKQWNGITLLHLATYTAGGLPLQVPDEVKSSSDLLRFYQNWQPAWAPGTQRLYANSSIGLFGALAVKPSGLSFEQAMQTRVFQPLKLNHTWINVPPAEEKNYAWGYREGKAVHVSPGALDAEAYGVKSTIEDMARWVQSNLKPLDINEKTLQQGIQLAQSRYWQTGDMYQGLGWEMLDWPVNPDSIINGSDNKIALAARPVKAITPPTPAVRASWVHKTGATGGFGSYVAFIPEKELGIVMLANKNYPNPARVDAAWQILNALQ
#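 AmpC (5.3 nM in the dispensed reagent) in 20 mM phosphate pH 7.0 with 0.01% (detergent screen) or 0.0001% Triton X-100 was preincubated with compounds for 15 min at room temperature. Nitrocefin was then added from an 800 uM solution, and hydrolysis was followed at 480 nm.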
# SARS PLpro yeast = qHTS of Yeast-based Assay for SARS-CoV PLP; S. cerevisiae expressing SARS-CoV PLpro, growth rescue; Potency, µM (highest dose often 32.9 µM), for inactives: at the top dose activity, positive = growth rescue, most hits filed as activators; actives 0.19% (n = 330,000); calls by dose curve; note: 0% is about no effect; nearly all actives have a fitted effect of over 55% in size
# Vaccinia Venus = qHTS for Stage-Specific Inhibitors of Vaccinia Orthopoxvirus: Venus Reporter Primary qHTS | Vaccinia virus Venus reporter expression, fluorescence | Potency, µM (highest dose often 36.5 µM), without a hit: at the highest dose activity change, negative = inhibition, most hits filed as inhibitors | actives 0.46% (n = 330,000) | AID 720580, 2013; calls by dose curve; tested in A549 cells; note: % is set by controls: 0 for no effect and ±100 for the full control effect; nearly all actives have a fitted effect of over 30% in size
# AMA1 RON2 block = qHTS for Inhibitors of AMA1-RON; Towards Development of Antimalarial Drug Lead: Primary Screen. Plasmodium falciparum AMA1 (3D7) - RON2 peptide interaction. AlphaScreen AMA1-biotinylated RON2 peptide binding. Potency, µM (top dose mostly 58.2 µM), for inactives: at the highest dose activity change, negative = inhibition, usual class: inhibitors. actives 0.2% (n = 360,000). AID 720542, 2013;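 note: 0% = vehicle wells and -100% = peptide control; nearly all actives have a fitted effect of over 45% in size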
#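 AMA1 (3D7) with his tag at 25 nM final met compounds first, then biotinylated RON2 peptide at 25 nM; detection used donor plus acceptor beads, 10 µg/mL apiece, read by AlphaScreen after 30 min at room temperature.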
# Vaccinia mCherry = qHTS for Stage-Specific Inhibitors of Vaccinia Orthopoxvirus: mCherry Reporter Primary qHTS; Vaccinia virus mCherry reporter infection, fluorescence; Potency, µM (titrated, usually from 36.5 µM), for inactives: at the highest dose activity change, negative = inhibition, actives largely listed as inhibitors; actives 0.63% (n = 310,000); AID 720579, 2013; calls by dose curve; tested in A549 cells; note: % is set by controls: 0 for no effect and ±100 for the full control effect; nearly all actives have a fitted effect of over 35% in size
# AmpC no deterg = qHTS Inhibitors of AmpC Beta-Lactamase (assay without detergent). P00811. AmpC nitrocefin hydrolysis, absorbance 480 nm, 0.0001% Triton. Potency, µM (doses to about 57.1 µM), without a hit: at the highest dose activity change, negative = inhibition, hits mostly inhibitors. actives 0.52% (n = 330,000);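 note: plate controls were no compound for no effect and no enzyme for full effect; nearly all actives have a fitted effect of over 20% in size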
#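 AmpC (5.3 nM in the dispensed reagent) in 20 mM phosphate pH 7.0 with 0.01% (detergent screen) or 0.0001% Triton X-100 was preincubated with compounds for 15 min at room temperature. Nitrocefin was then added from an 800 uM solution, and hydrolysis was followed at 480 nm.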
# Starred values were filed as active, the others as inactive; i = inactive; ? = inconclusive; nt = no result given; [ ] = remark or other dose. Unless noted, calls come from the whole dose curve; as a rule, active = well fitted curve in the direction sought with a large enough effect; inconclusive = small, poorly fitted or top-dose-only effect, or another doubt; inactive = no such curve, though single readings can be large; an effect the other way counts as inactive or inconclusive. Potency is the fitted concentration of half-maximal effect.
SMILES,AmpC inh detg,SARS PLpro yeast,Vaccinia Venus,AMA1 RON2 block,Vaccinia mCherry,AmpC no deterg
Oc1cc(-c2nc3ccccc3s2)cc2c1OCCN(Cc1cccn1-c1ncccn1)C2,nt,nt,-1%,nt,-13%,nt
CN1CCCN(C(=O)[C@@H]2C[C@@H](Sc3nc4ccccc4[nH]3)CN2Cc2ccc(-c3ccccc3)cc2)CC1,nt,nt,-14%,nt,-19%,nt
Cc1cccc(C)c1NC(=O)COC(=O)c1c2c(nc3ccccc13)/C(=C\c1ccc3c(c1)OCO3)CCC2,3%,-4%,-13%,4%,-1%,28µM*
Cc1nc(CSc2nsc(/C=C/N(C)C)c2C#N)cs1,0%,-2%,14%,-11%,i,20µM*
Cc1ccccc1OCc1n(CC(=O)OC2CC(C)CCC2C(C)C)c2ccccc2[n+]1C (stereo not drawn),?,-12%,11µM*,-18%,?,222%
COc1ccccc1N1C(=O)CC(Sc2n[nH]c(-c3cccc(C)c3)n2)C1=O (stereo not drawn),-6%,-83%,-8%,15%,-14%,16µM*
O=C(NCc1ccc2c(c1)OCO2)c1ccc2c(c1)OCO2,5%,0%,nt,-5%,nt,-18%
CCc1cccc(NC(=O)COC(=O)c2ccccc2OCc2ccccc2Br)c1,nt,nt,13µM*,nt,?,nt
COc1ccc(CCNC(=O)CSc2nnnn2-c2cccc(C(C)=O)c2)cc1OC,-3%,nt,3%,nt,-5%,nt
COc1ccccc1Sc1nc(-c2ccccn2)ncc1OC,1%,2%,-29%,-18%,5µM*,66%
c1ccc(CNCCCNCCCCNCCCNCc2ccccc2)cc1,nt,nt,13µM*,-12%,13µM*,nt
O=C(Nc1ccc2nc(-c3ccco3)c(-c3ccco3)nc2c1)N1CCCCCC1,3%,-5%,-1%,12µM*,i,-36%
CCCCOc1ccc(NC(=O)CSc2ccc(C(=O)O)cn2)cc1,8%,nt,-2%,nt,-9%,nt
COc1ccc(NC(=O)Nc2nnc(CC(=O)NCc3ccccc3)s2)cc1,1%,1%,nt,5%,nt,?
O=C(O)c1sccc1SCc1ccc(Cl)c(Cl)c1,-6%,-2%,nt,-13%,nt,-24%
Cc1ccc(C)c(NC(=O)CSc2nnc(-c3ccccc3)o2)c1,?,0%,-3%,6%,6%,40µM*
CCOc1ccc(NC(=O)C(C)Sc2nnc(C)n2C)cc1 (stereo not drawn),?,4%,-9%,-1%,-9%,3.5µM*
CCCN1C(=O)c2cc(C(=O)Nc3ccc(OC)cc3OC)ccc2C1Nc1ccc(OC)cc1OC (stereo not drawn),0%,-4%,-11%,14µM*,-14%,156%
O=c1c2cn[nH]c2nc(SCc2ccccc2F)n1-c1ccc(Br)cc1,?,-18%,-2%,63%,-9%,11µM*
N#Cc1nc(-c2ccc(F)cc2)oc1NCCN1CCOCC1,?,0%,-11%,14%,?,0.63µM*
Clc1ccc2nnnc(-c3ccccc3)c2c1,?,-39%,13µM*,0%,13µM*,-15%
CCN(CC(=O)Nc1ccccc1C(F)(F)F)C(=O)CCS(=O)(=O)c1ccc(Cl)cc1,-9%,2%,-28%,18%,?,?
CN(C1=C(N2CCOCC2)C(=O)c2ccccc2C1=O)c1ccccc1,-5%,-3%,?,16µM*,-24%,-4%
Cc1cc(C)c2c(=O)n(CC(=O)NCCCN3CCN(c4ccccc4F)CC3)sc2n1,?,-21%,-25%,-1%,i,-7%
CN(C)c1ccc(C(CNS(=O)(=O)c2ccc(F)c(F)c2)c2c[nH]c3ccccc23)cc1 (stereo not drawn),-5%,-32%,-29%,14µM*,?,-40%
SMILES,AmpC inh detg,SARS PLpro yeast,Vaccinia Venus,AMA1 RON2 block,Vaccinia mCherry,AmpC no deterg
CC(C)c1c(C(=O)N(C)Cc2cccc3ncccc23)cnn1-c1nccc(-c2ccco2)n1,nt,nt,-29%,nt,?,nt
CCCCS(=O)(=O)/C=C\C=C/S(=O)(=O)CCCC,0%,-33%,11µM*,4%,nt,-16%
O=C(CCN1C(=O)/C(=C\c2cccs2)SC1=S)NC1=NCCS1,-6%,-11%,-11%,16%,i,-14%
O=[N+]([O-])c1cccnc1S(=O)(=O)c1ccccc1,1%,-5%,-6%,2%,-20%,-4%
CC(C)C(=O)NCC1CCC2(CCN(Cc3ccc(-c4cccc(Cl)c4)o3)CC2)O1 (stereo not drawn),nt,nt,-5%,nt,i,nt
C=C1CCC[C@]2(C)C[C@H]3OC(=O)C(CNC(C)(CO)CO)[C@H]3CC12 (stereo partly drawn),-17%,0%,?,5%,7.9µM*,2%
CCCc1ccc(Oc2cc(Cl)nc(N)n2)cc1,-6%,-5%,-19%,24%,-7%,-26%
CCN1CCN(Cc2ccc(NC(=O)c3cc(NC(=O)c4ccno4)cc(OC)c3)cc2C(F)(F)F)CC1,-3%,-2%,?,-6%,-5%,70%
COc1cc2c(cc1NC(=O)CN1C(=O)NC3(CCc4ccccc43)C1=O)oc1ccccc12 (stereo not drawn),-12%,-14%,?,0%,10µM*,29%
Cc1ccc2c(c1)CN(CCC(=O)NCc1cc(C)n(C)n1)CC(C)O2 (stereo not drawn),nt,nt,-11%,nt,-17%,nt
N#CC1=C(SCC(=O)NC23CC4CC(CC(C4)C2)C3)NC(=O)C(C#N)C12CCCCC2 (stereo not drawn),-7%,-6%,13µM*,23%,10µM*,-31%
CN(C)C(=O)COc1ccccc1C(=O)OCC(=O)N(CCC#N)c1ccccc1,nt,nt,-15%,nt,-7%,nt
CC1=CC(O)C(O)C2(C)C1CC1OC(=O)CC3C(C)C(O)C(=O)C2C13CO (stereo not drawn),nt,nt,6.3µM*,4%,8.9µM*,nt
Cc1ccccc1/C=C/C(=O)c1ccc([N+](=O)[O-])o1,7%,-16%,?,?,?,-15%
CC[N+](C)(C)c1ccc(/C=C/c2ccc3ccccc3n2)cc1,nt,nt,148%,nt,121%,nt
CCCCn1nnc(NC(=S)NC(=O)c2ccc(-c3cccc(Cl)c3Cl)o2)n1,0%,-6%,0.11µM*,6%[2.32 µM],?,-37%
C#CC[N+](C)(C)CCCCCCCCCCCC,-11%,-53%,7.9µM*,-6%[11.6 µM],8.9µM*,58%
COC1CCC(OC2CC(C3(C)CCC4(CC(O)C(C)C(C(C)/C=C(\C)C(=O)C(C)CC(C)C(=O)O)O4)O3)OC3(OC(C4OC(O)(CO)C(C)CC4C)CC3C)C2C)OC1C (stereo not drawn),nt,nt,7.9µM*,9%,6.3µM*,nt

# Screening results: PubChem, National Center for Advancing Translational Sciences (NCATS)
